Unmarked numbers belong to inactive results. How the calls were made is not given here.
These molecules were tested against Pantothenate synthetase (Mycobacterium tuberculosis (strain ATCC 25618 / H37Rv)) (UniProt P9WIL5) (assay: Coupled enzyme confirmation of inhibitors against recombinant Mtb PanC (AID 375;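 further: 0% = full reaction with vehicle and 100% = no enzyme background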)). Conditions: coupled enzyme assay; at 10 µM, stronger effect = higher value.
Chain of Pantothenate synthetase (Mycobacterium tuberculosis (strain ATCC 25618 / H37Rv)) (P9WIL5 whole entry, looked up): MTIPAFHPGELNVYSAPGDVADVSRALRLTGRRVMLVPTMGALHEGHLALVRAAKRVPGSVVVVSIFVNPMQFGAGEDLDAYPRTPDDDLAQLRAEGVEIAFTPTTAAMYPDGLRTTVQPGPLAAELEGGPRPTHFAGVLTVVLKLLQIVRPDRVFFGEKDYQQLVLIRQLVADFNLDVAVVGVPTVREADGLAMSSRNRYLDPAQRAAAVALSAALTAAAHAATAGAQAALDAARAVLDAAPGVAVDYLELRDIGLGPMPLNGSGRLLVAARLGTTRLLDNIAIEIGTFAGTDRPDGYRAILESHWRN

SMILES	inhibition
CN1CCN(C(=O)c2cnn3c(C(F)F)cc(C4CC4)nc23)CC1	6%
CC(C)COc1ccc(C(=O)OCCN2CCOCC2)cc1	1%
COc1ccc(-c2noc(CSc3nc4ccccc4c(=O)n3-c3ccccc3)n2)cc1OC	1%
CN(C)c1ccc(NC(=O)Nc2cccc(Cl)c2)cc1	0%
CCOC(=O)C(NCc1ccccc1OC)(NC(C)=O)C(F)(F)F (stereo not given)	0%
CC(C)OC(=O)C1C2C=CC3(CN(Cc4cccs4)C(=O)C13)O2 (stereo not given)	0%
CSc1nnc(-c2cnccn2)n1Cc1ccccc1	0%
Cc1ccc(-c2nn(C)c(=O)c3ccccc23)cc1S(=O)(=O)NCCN1CCOCC1	2%
CCOc1ccc(OCC)c(NC(=O)CN2CCN(C(=O)c3ccco3)CC2)c1	0%
COc1ccc(Cl)cc1S(=O)(=O)n1cnc2ccccc21	1%
CCN(CC)S(=O)(=O)c1cccc(-c2nnc(SCCOc3ccccc3C)o2)c1	1%
CC(=O)c1c(C)nn(C(C)CC(=O)O)c1C (stereo not given)	0%
CCOC(=O)N1CCC(NC(=O)Cn2c3c(c(-c4ccccc4Cl)cc2=O)CCC3)CC1	0%
COc1cc2nc(C3CCC3)n(NC(=O)C3CCCC(OC)C3)c(=O)c2cc1OC (stereo not given)	2%
CCOc1cc2[nH]c(=O)n(CCC(=O)NCCc3ccc(OC)c(OC)c3)c(=O)c2cc1OCC	1%
CCN1C(=C2C(=O)c3ccccc3C2=O)C=Cc2ccccc21	0%
CCOC(=O)c1cnc2c(OC)cccc2c1N1CCN(c2ccc(OC)cc2)CC1	0%
CC(=O)Nc1ccc(S(=O)(=O)N(C2=NCC(C)S2)c2ccccc2)cc1 (stereo not given)	0%
COc1ccc(NS(=O)(=O)c2c(C)[nH]c(=O)[nH]c2=O)c(OC)c1	0%
O=C1c2ccccc2C(Nc2ccc(-c3nc4ccccc4[nH]3)cc2)N1Cc1ccco1 (stereo not given)	5%

SMILES	inhibition
O=C(Nc1ccc(CN2CCOCC2)cc1)c1cc2ccccc2oc1=O	4%
CCCCOc1cc(=O)[nH]c(=O)[nH]1	4%
O=C(NCc1ccccc1)c1ccc(OC2CSC2)cc1	1%
CCOC(=O)C1(C)NC(c2ccc(OC)c(OC)c2)C2C(=O)N(CC)C(=O)C21 (stereo not given)	9%
COc1ccc(C)cc1-n1nnnc1SC/C(O)=C(\C#N)c1nc2ccccc2[nH]1	4%
CC(NC(=O)C1CC1)C(c1cccs1)N1CCN(c2ccccc2)CC1 (stereo not given)	0%
NC(=O)NC(=O)CSc1cccc(C(F)(F)F)c1	0%
O=C(O)CCCc1nc(-c2ccccc2)no1	0%
COc1cccc(NS(=O)(=O)c2ccc3[nH]cc(C(=O)NC4CC4)c(=O)c3c2)c1	2%
COc1ccc(N2CCN(C(c3cccs3)c3nnnn3C3CCCC3)CC2)cc1 (stereo not given)	6%
O=S1(=O)C=C(Sc2nc3ccccc3s2)c2ccccc21	0%
O=C(Nc1cc(C(=O)N2CCCC2)ccc1N1CCCC1)c1ccccc1F	2%
Cc1cnc(C(=O)Nc2ccccc2-n2cccc2)cn1	3%
CCOC(=O)c1c(-c2ccc(C)o2)csc1NC(=O)CN1CCN(CC)CC1	0%
CCOC(=O)C1CCN(C(=O)c2c(-c3c(Cl)cccc3Cl)noc2C)CC1	0%
CC(=O)N1CCc2cc(S(=O)(=O)NCCC3=CCCCC3)ccc21	2%
Cc1ccc(-c2nnc(N3CCN(C(=O)CN4C(=O)c5ccccc5C4=O)CC3)c3ccccc23)cc1	0%
CC(C)c1nnc(NC(=O)c2ccc(N3C(=O)CCC3=O)cc2)s1	0%
CCC(=O)N1CCc2cc(S(=O)(=O)CCC(=O)Nc3nc(C)cs3)ccc21	5%
CC1CCCCC1NC(=O)c1ccc(N2CCCC2=O)cc1 (stereo not given)	0%

Reference: PubChem BioAssay
